This is an account of results in PubChem BioAssay AID624331 (National Center for Advancing Translational Sciences (NCATS), 2012).

Structures are written as SMILES. Records with an inconclusive call do not appear. Calls of active or inactive are those of the source. Calls come from the whole dose curve; as a rule, active = well fitted activation curve with a large enough effect; inconclusive = small, poorly fitted or top-dose-only effect; inactive = no such curve, though single readings can be large or run the other way.
Potency is the fitted concentration of half-maximal effect.

The test in a line: qHTS assay for re-activators of p53 using a Luc reporter: Hit Validation with no p53 Expressed. For activity change, positive = activation: 0% is about no effect. The conditions noted are these: p53-null cells, luciferase reporter counter-screen; series mostly up to 46.1 µM; activity change, positive = activation: at the top concentration. The source says:
The p53 tumor suppressor plays a key role in suppression of tumorigenesis and in human carcinogenesis. It is frequently found inactivated in human cancers, mainly by point mutation. These point mutations are found in a wide variety of human cancers and a majority of them affect the DNA binding domain of the protein. The point mutations either alter native p53 conformation or abolish DNA contact. Additionally, cancer cells with p53 mutations are more resistant to chemo-radiation therapies.
This counter screen was run against the hits identified from the primary screen. It uses a cell line that was not transfected with p53. Compounds that show activity in this counter screen show unspecific activation of the assay system and are excluded from further consideration.
NIH Chemical Genomics Center [NCGC]
NIH Molecular Libraries Probe Production Centers Network [MLPCN]
Assay Provider (PI): Yi Sung, University of Michigan at Ann Arbor
5ul of 1000 cells per well are dispensed in all wells except column 4, into white solid-bottom TC-treated Kalypsys plates. The cells are kept in Opti-MEM and supplemented with 10% FBS and dispensed using a Multidrop (Thermo). Then using the Kalypsys pin-tool, 23nl of compounds are pinned. The compounds are starting concentration at 10mM, with 1:5 dilution, 4 points, and the control compound nocodazole is pinned in column 1 at 25mM, 1:3 dilution, in duplicate, 25mM nocodazole is pinned in column 2. Please note, all concentrations are working concentrations. 5ul of 1pM purified luciferase enzyme is dispensed using the Kalypsys dispenser in column 4. Plates are incubated for 24 hrs at 37 deg C, 5% CO2, and 95% humidity. Then 4ul of the detection reagent Amplite (ABD Bioquest) is added using the Kalypsys dispenser. Plates are incubated for 10 min at ambient room temperature and are then read on the ViewLux (Perkin Elmer) using a clear filter for a luminescent read-out.
A general note: Quantitative high-throughput screening tests each substance at several concentrations.
With `Cc1ccsc1/C=N/Nc1nc2ccccc2[nH]1`, the “activity change, positive = activation” value is 50.1% (inactive). Take `Cc1ccc(Nc2nc(N)nc(CSc3nccn3C)n2)cc1`: the “activity change, positive = activation” value is 89% (inactive). Take `Cc1cc(-c2ccccc2)n2ncc(-c3ccccc3)c2n1`: the Potency was 1.84 µM (active).

On to `Cc1cccc(C(=O)OCC(=O)N2CCCCCC2)c1O`, for which the “activity change, positive = activation” value is 55.7% (inactive). On to `O=C(c1cccc(Br)c1)c1coc2ccc(O)cc12`, for which the “activity change, positive = activation” value was 46.3% (inactive). On to `CN(C)/C=N/c1cnc(C(=O)c2ccc(Cl)cc2)n1C`, for which the “activity change, positive = activation” value was 33.5% (inactive).

For the compound `N#C/C(=C\c1ccccc1[N+](=O)[O-])c1nc(C2CC2)cs1`, the Potency was 11.6 µM (active). On to `O=C(Nc1ccc(N2CCCCCC2)cc1)c1ccc[nH]1`, for which the Potency was 1.84 µM (active). With `O=C(Nc1ncc(Cc2ccccc2)s1)c1cccs1`, the “activity change, positive = activation” value is 50.1% (inactive). As for `O=C(NCc1ccc(-c2nc3ccccc3s2)cc1)c1cc2ccccc2o1`, the “activity change, positive = activation” value was 17.4% (inactive). The same measure, in the same setting: the figure for `COc1ccc(NC(=S)NC(=NS(=O)(=O)c2ccc(Cl)cc2)c2ccccc2)cc1` is 42.3% (inactive).

`COc1ccc(/C(O)=C2/C(=O)C(=O)N(CCN3CCOCC3)C2c2ccccn2)cc1` (stereo not given): the “activity change, positive = activation” value is -41.2% (inactive).

Take `O=[N+]([O-])c1cc(C(F)(F)F)ccc1NCCc1c[nH]c2ccccc12`: the “activity change, positive = activation” value was -38.7% (inactive). Turning to `O=C(COC(=O)c1cn(-c2ccccc2)nc1-c1ccc(F)cc1)Nc1ncc(Cl)cc1Cl`, the “activity change, positive = activation” value is 13.6% (inactive). Turning to `O=C(CCC1CCCC1)Nc1ccc(Br)cn1`, the “activity change, positive = activation” value is 74.3% (inactive). On the same count and under the same terms, as for `COc1ccc(C2=NN(C(C#N)c3ccc(OC)cc3)C(c3ccccc3)C2)cc1` (stereo not given), the figure is -12.3% (inactive); as for `Cc1cccc(-n2c(C)cc(C(=O)NC3CCCCC3)c2C)c1`, 47.2% (inactive). As for `Cc1sc(NC(=O)c2ccc(Cl)s2)c(C(N)=O)c1C`, the “activity change, positive = activation” value is 45.4% (inactive). Turning to `COC(=O)c1ccc(CSc2nnc(-c3c[nH]c4ccccc34)n2-c2ccccc2)cc1`, the “activity change, positive = activation” value was 5.8% (inactive). In the case of `COc1ccc(NC(=O)COC(=O)C23CC4CC(CC(O)(C4)C2)C3)cc1Cl`, the “activity change, positive = activation” value was -41.7% (inactive). Take `O=C(CCc1nc(-c2ccccc2F)no1)NC1CCCCCC1`: the “activity change, positive = activation” value was -21.5% (inactive). For the compound `COC(=O)CSc1nc2cc3c(cc2cc1C#N)OCO3`, the “activity change, positive = activation” value was -2.65% (inactive). The same measure, in the same setting: as for `COc1ccc(NC(=O)c2ccccc2)cc1`, the figure is 6.54% (inactive). With `Cc1cc(C(=O)COC(=O)c2ccc(O)cc2)c(C)n1CC(F)(F)F`, the Potency was 20.6 µM (active). In the case of `CCc1cc2c(=O)c(-c3ccc4c(c3)OCCO4)coc2cc1OS(C)(=O)=O`, the “activity change, positive = activation” value is 59.3% (inactive). For the compound `Cc1ccc2c(c1)C(N1CCCC1=O)CC(c1ccco1)N2` (stereo not given), the “activity change, positive = activation” value was 31.7% (inactive). Turning to `C/C(=N\OCC(=O)NC12CC3CC(CC(C3)C1)C2)c1cc2ccccc2o1`, the “activity change, positive = activation” value was -6.81% (inactive). Take `Cc1cc(/C=N/Nc2ncnc(N)c2[N+](=O)[O-])c(C)n1-c1ccccc1`: the “activity change, positive = activation” value was -65.8% (inactive). With `COCc1[nH]nc2c1C(c1cccc(OC)c1)C(C#N)=C(N)O2` (stereo not given), the “activity change, positive = activation” value was -20.5% (inactive). Still for that read-out and setting: the figure for `Cc1ccc(-c2nnc(Oc3cccc(C)c3)c3ccccc23)cc1` is 37.7% (inactive); for `Cc1ccc(NC(=O)c2ccc(OC(=O)C(C)Oc3ccc(Cl)cc3C)cc2)cc1` (stereo not given) it is 26.8% (inactive). With `COc1ccc(C(C#N)N2N=C(c3ccccc3)CC2c2ccccc2)cc1OC` (stereo not given), the “activity change, positive = activation” value was -24.4% (inactive). On the same count and under the same terms, the figure for `O=C(Nc1cnc2ccccc2c1)C1COc2ccccc2O1` (stereo not given) is 28.8% (inactive); for `Cc1cc(C(=O)Cn2nnc3ccccc3c2=O)c(C)n1Cc1cccs1` it is 9.81% (inactive); for `COc1ccccc1C(=O)CC(=O)c1ccccc1` it is -25.3% (inactive). Still for that read-out and setting: the figure for `COc1cc(C2=NOC(C(=O)NCc3ccc(F)cc3)C2)cc(OC)c1OC` (stereo not given) is -22.3% (inactive); for `COc1ccc(NC(=O)/C(Cl)=C(/Cl)S(=O)(=O)Cc2ccc(C)cc2)cn1` it is -66.8% (inactive). Regarding `NC(=O)c1ccc(-n2c(CCC(=O)O)ccc2-c2cccs2)cc1`, the “activity change, positive = activation” value is 6.11% (inactive). Regarding `CN(C)CCCn1c(SCC(=O)Nc2nccs2)nnc1-c1ccncc1`, the “activity change, positive = activation” value was -9.64% (inactive). `COc1ccc(-c2nc(-c3ccc(NC(=O)c4ccncc4)cc3)no2)cc1OC`: the “activity change, positive = activation” value was -26.6% (inactive).
